Source: PubChem BioAssay (NCATS)
Inconclusive results are not listed. Activity calls are given as the source filed them. Calls come from the whole dose curve; as a rule, active = well fitted curve in the direction sought with a large enough effect; inconclusive = small, poorly fitted or top-dose-only effect, or another doubt; inactive = no such curve, though single readings can be large; an effect the other way counts as inactive or inconclusive.

How the values were obtained:
[1] = qHTS of pediatric cancer cell lines to identify multiple opportunities for drug repurposing: Primary screen for OHS-50 cells (AID 1347103); note: nearly all actives have a fitted effect of over 40% in size; note: potency is the fitted concentration of half-maximal effect
How it was run: (§1)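 Cells (500-1,000/well) rested 5 h, then received compounds for 48 h; metabolically active cells were measured by CellTiter-Glo luminescence. Final concentrations spanned up to 46 µM (MIPE, 11-point) or 0.59 nM-46 µM (NPC, 8-point) in primary screens, 11-point in follow-ups.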

[2] = qHTS of pediatric cancer cell lines to identify multiple opportunities for drug repurposing: Primary screen for RD cells (AID 1347104); note: nearly all actives have a fitted effect of over 55% in size; note: potency is the fitted concentration of half-maximal effect
How it was run: (§2)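 Plated cells (500-1,000 per well, growth media) were allowed to settle for 5 hours, treated with compound dilutions for 48 hours, then lysed with CellTiter-Glo for 15 min at room temperature before luminescence reading.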

[3] = qHTS of pediatric cancer cell lines to identify multiple opportunities for drug repurposing: Primary screen for control Hh wild type fibroblast cells (AID 1347106);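 note: series mostly up to about 46 µM; a drop in luminescence marks cytotoxicity and a rise apparent proliferation; nearly all actives have a fitted effect of over 55% in size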
How it was run: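 Cells (500-1,000/well) in growth media were settled 5 h at 37 degrees C, then given compounds for 48 h. Viability was read as CellTiter-Glo luminescence. Primary runs used MIPE at 11 points (0.78 nM-46 µM) and NPC at 8 points (0.59 nM-46 µM); follow-ups used 11 points.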

[4] = qHTS of pediatric cancer cell lines to identify multiple opportunities for drug repurposing: Confirmatory screen for NB1643 cells (AID 1347109); note: potency is the fitted concentration of half-maximal effect; nearly all actives have a fitted effect of over 45% in size
How it was run: as §1

[5] = qHTS of pediatric cancer cell lines to identify multiple opportunities for drug repurposing: Confirmatory screen for SK-N-MC cells (AID 1347111);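 note: potency is the fitted concentration of half-maximal effect; cells exposed to compound for 48 h before the readout; nearly all actives have a fitted effect of over 70% in size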
How it was run: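 Seed 500-1,000 cells/well; rest 5 h at 37 degrees C. Pin-transfer compounds, 11-point titration. Incubate 48 h. Add CellTiter-Glo, 15 min RT, read luminescence.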

[6] = qHTS of pediatric cancer cell lines to identify multiple opportunities for drug repurposing: Confirmatory screen for BT-12 cells (AID 1347112); note: nearly all actives have a fitted effect of over 55% in size; note: potency is the fitted concentration of half-maximal effect
How it was run: as §1

[7] = qHTS of pediatric cancer cell lines to identify multiple opportunities for drug repurposing: Confirmatory screen for LAN-5 cells (AID 1347113); note: nearly all actives have a fitted effect of over 65% in size; note: potency is the fitted concentration of half-maximal effect
How it was run: as §1

[8] = qHTS of pediatric cancer cell lines to identify multiple opportunities for drug repurposing: Confirmatory screen for NB-EBc1 cells (AID 1347115);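 note: cells exposed to compound for 48 h before the viability read; nearly all actives have a fitted effect of over 45% in size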; note: potency is the fitted concentration of half-maximal effect
How it was run: as §1

[9] = qHTS of pediatric cancer cell lines to identify multiple opportunities for drug repurposing: Confirmatory screen for SJ-GBM2 cells (AID 1347116); note: potency is the fitted concentration of half-maximal effect; nearly all actives have a fitted effect of over 60% in size
How it was run: (§3)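 Viability measured as metabolically active cells via CellTiter-Glo luminescence following 48 hours of compound exposure, 11-point dilutions in confirmatory testing. 500-1,000 cells/well plated 5 hours before dosing; controls were DMSO and 2.3 µM bortezomib.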

[10] = qHTS of pediatric cancer cell lines to identify multiple opportunities for drug repurposing: Confirmatory screen for TC32 cells (AID 1347118);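 note: potency is the fitted concentration of half-maximal effect; cells exposed to compound for 48 h before the read; nearly all actives have a fitted effect of over 65% in size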
How it was run: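 Measured quantity: luminescence from CellTiter-Glo, reflecting metabolically active TC32 cells following 48 h of compound. Curves came straight from multi-point titrations, with 8 or 11 points in primary and 11 in confirmatory screening.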

[11] = qHTS of pediatric cancer cell lines to identify multiple opportunities for drug repurposing: Confirmatory screen for MG 63 (6-TG R) cells (AID 1347119); note: nearly all actives have a fitted effect of over 55% in size; note: potency is the fitted concentration of half-maximal effect
How it was run: as §1

[12] = qHTS of pediatric cancer cell lines to identify multiple opportunities for drug repurposing: Confirmatory screen for control Hh wild type fibroblast cells (AID 1347121); note: nearly all actives have a fitted effect of over 70% in size; note: potency is the fitted concentration of half-maximal effect
How it was run: as §1

[13] = qHTS of pediatric cancer cell lines to identify multiple opportunities for drug repurposing: Confirmatory screen for Rh41 cells (AID 1347123);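 note: 48 h compound exposure; nearly all actives have a fitted effect of over 60% in size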; note: potency is the fitted concentration of half-maximal effect
How it was run: as §1

[14] = qHTS of pediatric cancer cell lines to identify multiple opportunities for drug repurposing: Primary screen for Rh30 cells (AID 1347107); note: series mostly up to about 46 µM; nearly all actives have a fitted effect of over 75% in size
How it was run: as §1

[15] = qHTS of pediatric cancer cell lines to identify multiple opportunities for drug repurposing: Primary screen for Rh41 cells (AID 1347108); note: nearly all actives have a fitted effect of over 70% in size; note: potency is the fitted concentration of half-maximal effect
How it was run: as §2

[16] = qHTS of pediatric cancer cell lines to identify multiple opportunities for drug repurposing: Primary screen for MG 63 (6-TG R) cells (AID 1347105); note: nearly all actives have a fitted effect of over 50% in size
How it was run: as §2

[17] = qHTS of pediatric cancer cell lines to identify multiple opportunities for drug repurposing: Confirmatory screen for A673 cells (AID 1347110);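 note: potency is the fitted concentration of half-maximal effect; cells exposed to compound for 48 h before the viability read; nearly all actives have a fitted effect of over 65% in size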
How it was run: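 Forty-eight-hour viability assay. Follow-up compounds ran at 11-point dilutions; positive control bortezomib at 2.3 uM final, neutral control DMSO.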

[18] = qHTS of pediatric cancer cell lines to identify multiple opportunities for drug repurposing: Confirmatory screen for BT-37 cells (AID 1347117); note: nearly all actives have a fitted effect of over 55% in size; note: potency is the fitted concentration of half-maximal effect
How it was run: as §1

[19] = qHTS of pediatric cancer cell lines to identify multiple opportunities for drug repurposing: Confirmatory screen for U-2 OS cells (AID 1347122); note: potency is the fitted concentration of half-maximal effect; nearly all actives have a fitted effect of over 65% in size
How it was run: as §1

[20] = qHTS of pediatric cancer cell lines to identify multiple opportunities for drug repurposing: Confirmatory screen for DAOY cells (AID 1347114)
How it was run: as §3

Measured: Potency

O=c1[nH]sc2cc(Cl)ccc12
inactive: [2] | [3] | [12]
active: [1] 13.8 µM | [4] 8.27 µM | [5] 9.27 µM | [6] 16.5 µM | [7] 10.4 µM | [8] 20.8 µM | [9] 20.8 µM | [10] 20.8 µM | [11] 20.8 µM | [13] 1.85 µM

CNC[C@H](O)[C@@H](O)[C@H](O)[C@H](O)CO
inactive: [1] | [2] | [3] | [14] | [15]

Cc1ccccc1C(=O)N1CC/C(=N\OS(=O)(=O)O)c2ccc(Cl)cc21
inactive: [1] | [2] | [3] | [14] | [15]

CNC(=O)c1cnn(-c2nc(N)c3ncn([C@@H]4O[C@H](CO)[C@@H](O)[C@H]4O)c3n2)c1
inactive: [1] | [16] | [3] | [14] | [15]

CC(=O)OCC(=O)Nc1cc(C#N)cc(NC(=O)COC(C)=O)c1Cl
inactive: [1] | [16] | [3] | [14]

OCc1c[nH]c2ccccc12
inactive: [1] | [16] | [3] | [14]

Cc1nc(N)nc(N)c1-c1ccc(Cl)c(Cl)c1
inactive: [3] | [14] | [15] | [7] | [11] | [12] | [13]
active: [1] 2.76 µM | [2] 1.33 µM | [17] 1.65 µM | [5] 0.147 µM | [10] 0.147 µM

Cc1[nH]cnc1-c1ccc(Cl)cc1
inactive: [1] | [2] | [3] | [14] | [15]

C=C(C)C(=O)OCC(O)CO (configuration not stated)
inactive: [1] | [2] | [3] | [14] | [15]

CC(C(=O)O)c1ccc(/C=C2\CCCCC2=O)cc1 (configuration not stated)
inactive: [1] | [16] | [3] | [14] | [15]

CC(C)C(=O)Nc1cccc(C2CN3CCSC3=N2)c1 (configuration not stated)
inactive: [1] | [2] | [3] | [14] | [15]

CN1CCC(=C2c3ccccc3CCc3cccnc32)CC1
inactive: [1] | [16] | [3] | [14] | [15]

Cc1ccc(-c2ccccc2C#N)cc1
inactive: [1] | [2] | [3] | [14] | [15]

CC(=O)c1cc2ccccc2s1
inactive: [1] | [16] | [3] | [14] | [15]

Cc1nc([N+](=O)[O-])cn1-c1ccc([N+](=O)[O-])cc1
inactive: [1] | [2] | [3] | [14] | [15]

Nc1c2ccccc2nc2ccccc12
active: [1] 24.6 µM | [2] 15 µM | [15] 16.8 µM | [4] 4.14 µM | [17] 6.57 µM | [5] 3.29 µM | [6] 3.69 µM | [7] 3.69 µM | [8] 6.57 µM | [9] 3.29 µM | [18] 2.93 µM | [10] 2.93 µM | [19] 14.7 µM | [13] 16.5 µM

N#CC1(c2ccc(F)cc2)CCC(=O)CC1
inactive: [1] | [16] | [3] | [14] | [15]

Cc1coc2ccccc2c1=O
inactive: [1] | [2] | [3] | [14] | [15]

CNC(=O)c1c(I)c(NC(C)=O)c(I)c(C(=O)O)c1I
inactive: [1] | [16] | [3] | [14] | [15]

CCCC(CCC)(C(=O)OCC)C(=O)OCC
inactive: [1] | [2] | [3] | [14] | [15]

C=CC[N+]1([C@H]2C[C@H]3[C@@H]4CC[C@H]5C[C@H](OC(C)=O)[C@@H](N6CCCCC6)C[C@]5(C)[C@H]4CC[C@]3(C)[C@H]2OC(=O)CC)CCCCC1
inactive: [1] | [16] | [3] | [14] | [15]

Cc1cc(OCCOCC[N+](C)(C)Cc2ccccc2)ccc1C(C)(C)CC(C)(C)C
inactive: [3]
active: [1] 4.37 µM | [2] 18.8 µM | [4] 8.27 µM | [17] 1.04 µM | [5] 2.61 µM | [6] 13.1 µM | [7] 9.27 µM | [20] 11.7 µM | [8] 16.5 µM | [9] 14.7 µM | [18] 10.4 µM | [10] 2.93 µM | [11] 9.27 µM | [12] 20.8 µM | [19] 23.3 µM | [13] 7.37 µM

O=[N+]([O-])c1cncn1CCN1CCOCC1
inactive: [1] | [2] | [14] | [15]

CCOC(=O)c1cc(=O)c2c(OCC(COc3cccc4oc(C(=O)OCC)cc(=O)c34)OC(=O)[C@@H](N)CCCCN)cccc2o1
inactive: [1] | [2] | [3] | [14] | [15]

CCCCCCCCCCCCCCCC[n+]1ccccc1
active: [1] 2.46 µM | [2] 13.3 µM | [15] 11.9 µM

CN1C(=O)CC(C)(c2ccccc2)C1=O (configuration not stated)
inactive: [1] | [2] | [3] | [14] | [15]

CC(C)CCCC(C)NCCC(C)C (configuration not stated)
inactive: [1] | [16] | [3] | [14] | [15]

Oc1ccccc1-c1nnco1
inactive: [1] | [16] | [3] | [14] | [15]

CCCC(=O)O[C@]1(C(=O)COC(=O)CC)CC[C@H]2[C@@H]3CCC4=CC(=O)CC[C@]4(C)[C@H]3[C@@H](O)C[C@@]21C
active: [10] 8.27 µM
inactive: [6] | [8] | [18] | [11] | [12]
